According to PubChem BioAssay AID1578 (Sanford-Burnham Center for Chemical Genomics, 2009):
Out of some 290,000 compounds screened, about 3,000 (1%) were called active. Shown is part of a subset that was picked to be rich in actives. Unmarked numbers belong to inactive results. Cut-off read from the data, not from the text of the source: active = inhibition mostly above about 36% (no sharp cut-off); inactive = mostly below about 34%.

Experiment: NOD1 signaling inhibitors, primary screen, cell-based, luminescence, uHTS (AID 1578);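 note: HEK-293T reporter cells stimulated with the NOD1 agonist gamma-tri-DAP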
Conditions: NOD1-driven NF-kB luciferase reporter cells, at 4 µM, stronger effect = higher value

Compared with `COCCn1nnnc1C(CC(C)C)N1CCN(c2ccccc2)CC1` (stereo not drawn), `COc1ccc(C(c2nnnn2C(C)C)N2CCN(C(=O)c3ccco3)CC2)cc1` (stereo not drawn) is higher in inhibition: -24.8% for the first, 10.7% for the second.

Compared with `CN1CCN(c2ccccc2NC(=S)NC(=O)c2cc3ccccc3o2)CC1`, `O=C(CSc1nnc(C2COc3ccccc3O2)o1)N1CCN(c2ccccc2)CC1` (stereo not drawn) is lower in inhibition: 5.8% for the first, -24.7% for the second.

Compared with `CN1c2cccc3cccc(c23)N(C)C1(C)C`, `CN1C(=O)N(C)c2ccc(C=O)c3cccc1c23` is lower in inhibition: 9.4% for the first, -32.8% for the second.

First: O=C(CN(Cc1ccccc1)C(=O)CCC(=O)Nc1nccs1)NCc1ccco1
Second: O=C(CNC(=O)c1ccco1)NCCCc1ccccc1
The inhibition of the first is lower: -21.9% for the first, 17.4% for the second.

Going from `CC(CCc1ccccc1)NC(=O)Cn1cccc1C(=O)c1ccccc1` (stereo not drawn) to `CCOc1ccc(C(=O)NC(=S)N(Cc2ccccc2)Cc2ccccc2)cc1`, the inhibition rises from -9.7% to 51.4%.

Compared with `Cc1nc2ccc(NC(=O)c3ccc(S(=O)(=O)N(C)c4ccccc4)cc3)cc2s1`, `Cc1nc2ccc(NC(=O)c3ccc(Cl)c(S(=O)(=O)N(C)c4ccccc4)c3)cc2s1` is higher in inhibition: 17.6% for the first, 51.8% for the second.

Compared with `CN(c1ccccc1)S(=O)(=O)c1ccc(Cl)c(C(=O)Nc2ccc(-c3nc4ccccc4[nH]3)cc2)c1`, `CC(=O)c1cccc(NC(=O)c2ccc(N(Cc3ccccc3C)S(C)(=O)=O)cc2)c1` is higher in inhibition: 4.8% for the first, 6.4% for the second.

First: Cc1nc2ccc(NC(=O)c3ccc(S(=O)(=O)N(C)C)cc3)cc2s1
Second: Cc1cc(/C=c2\sc3nc4ccccc4n3c2=O)c(C)n1-c1ccc(C(=O)O)cc1
The inhibition of the first is lower: -37.4% for the first, 20.6% for the second.

Going from `COc1ccc(CCNC(=O)CCS(=O)(=O)c2ccc3c(c2)oc(=O)n3C)cc1OC` to `COc1ccc(C(=O)C2CCCN(Cc3ccc4nonc4c3)C2)cc1OC` (stereo not drawn), the inhibition rises from -25.6% to -4.5%.

First: CC(C)C(=O)NC(=S)N1CCc2ccccc21
Second: O=C(COc1ccc(Cl)cc1Cl)NC(=S)N1CCCc2ccccc21
The inhibition of the first is lower: -40.2% for the first, 28.6% for the second.

Going from `CC(C)NC(=O)c1ccc2c(c1)N(CC(=O)N1CCCCC1)C(=O)C(C)(C)O2` to `CCOC(=O)C1CCCN(C(=O)CNC(=O)c2nn(-c3ccc(OC)c(Cl)c3)c(=O)c3ccccc23)C1` (stereo not drawn), the inhibition falls from 1.4% to -5.1%.

Going from `O=C(CSc1nnnn1-c1ccccc1)Nc1ncc(Cc2cccc(Cl)c2Cl)s1` to `Cn1nnnc1SCC(=O)Nc1nc(-c2ccc(F)c(F)c2)cs1`, the inhibition falls from -16.9% to -20.9%.

First: Cc1ccc(C)c(NC(=O)C2CC(O)CN2C(=O)OCc2ccccc2)c1 (stereo not drawn)
Second: COc1ccc(/C=N/NC(=O)CCC(=O)Nc2ccccc2)cc1OC
The inhibition of the first is higher: 4.8% for the first, -8.6% for the second.

First: COC(=O)CC1(C(=O)OC)Oc2ccc(Br)cc2C(=O)N1c1cc(Cl)cc(Cl)c1 (stereo not drawn)
Second: CCOc1cc(/C=C(/NC(C)=O)C(=O)O)cc(Cl)c1OCc1cccc(Br)c1
The inhibition of the first is lower: -11.1% for the first, -9.8% for the second.

Compared with `Cc1nonc1NC(=O)CSc1ccccn1`, `CC(=O)Nc1nonc1NC(=O)CSc1ccccn1` is lower in inhibition: 4% for the first, 2.6% for the second.

First: COc1ccc(NC(=O)CSc2nn3c(=O)c(C)nnc3s2)cc1
Second: Cc1nnc2sc(SCC(=O)Nc3nccs3)nn2c1=O
The inhibition of the first is lower: -19.6% for the first, -2.3% for the second.

First: CCOc1ccccc1NC(=O)Nc1cnccn1
Second: COc1ccc(NC(=O)Nc2cnccn2)c(OC)c1
The inhibition of the first is higher: 11.8% for the first, -27.1% for the second.

Going from `COC(=O)Nc1ccc2c(c1)N(C(=O)CCCl)c1ccccc1S2` to `CC(=O)Nc1cccc(NC(=O)CSc2nc3ccccc3o2)c1`, the inhibition rises from 3.3% to 43.3%.

First: COc1ccc(C(=O)NNC(=O)C(=O)/C=C(\O)c2ccc(C)cc2)cc1
Second: COc1ccc(C(NC(C)=O)c2cc(Cl)c3cccnc3c2O)cc1 (stereo not drawn)
The inhibition of the first is higher: 0.6% for the first, -6.4% for the second.

Compared with `Cc1cccc(C(=O)NC(=S)NCc2cccnc2)c1`, `C/C(=N/NC(=O)c1ccc(C)s1)c1cccnc1` is lower in inhibition: -31.1% for the first, -53.1% for the second.

Compared with `O=C(NCCCN1CCOCC1)c1cccc(S(=O)(=O)Nc2cc(Cl)ccc2Cl)c1`, `Cc1ccc(-n2cc(C(=O)c3ccc(N4CCN(C)CC4)cc3)nn2)cc1Cl` is lower in inhibition: -34.3% for the first, -52.8% for the second.

First: Cc1sc2ncnc(SCC(=O)Nc3nc(-c4ccc(F)c(F)c4)cs3)c2c1C
Second: CCOC(=O)C(=O)N1CCN(c2nc(-c3ccc(Cl)cc3)cs2)CC1
The inhibition of the first is lower: -40.3% for the first, -19.1% for the second.

First: CC1CN(C(=O)CCC(=O)NCCCN2C(C)CCCC2C)c2ccccc2O1 (stereo not drawn)
Second: CC1CCCC(C)N1C(=O)c1cc(-c2cccs2)on1 (stereo not drawn)
The inhibition of the first is higher: 26.4% for the first, -28.6% for the second.

First: Cc1ccc(CNC(=O)C2CCCN(S(=O)(=O)c3c(C)[nH]c(=O)[nH]c3=O)C2)cc1 (stereo not drawn)
Second: O=C(c1ccc(Cl)cc1)C1CCCN(Cc2ccc(Oc3ncccn3)cc2)C1 (stereo not drawn)
The inhibition of the first is lower: -3.9% for the first, 19.6% for the second.

Compared with `O=C(Cn1c(=O)oc2ccccc21)NC(=O)NCc1ccco1`, `CCN1C(=O)c2cccc3c(S(=O)(=O)NCc4ccco4)ccc1c23` is lower in inhibition: -3.9% for the first, -23% for the second.

Going from `CCN(CC)C(=S)NC(=O)c1ccc(F)cc1` to `CCN(CC)c1ccc(/C=c2\sc3nc4ccccc4n3c2=O)c(O)c1`, the inhibition rises from -25% to 33.8%.

Compared with `COc1cc(/C=N/NC(=O)CCOc2ccccc2C)cc(Br)c1O`, `CC(=O)c1cc(C#N)c(NCc2ccccc2)nc1C` is lower in inhibition: -26.7% for the first, -40.7% for the second.

First: CCCCN=Cc1c(C)[nH]n(-c2ccccc2)c1=S
Second: Cc1[nH]n(-c2ccccc2)c(=O)c1C=NCCc1ccccc1
The inhibition of the first is higher: 0.8% for the first, -43.1% for the second.

First: Fc1ccc(-c2ccc(/C=N\n3cnnc3)o2)cc1Cl
Second: Cc1ccc(-c2ccc(/C=N/n3cnnc3)o2)cc1Cl
The inhibition of the first is higher: 1.3% for the first, -11.3% for the second.

Compared with `C/C(N)=C(/C#N)C(=O)COC(=O)c1cccc(O)c1`, `Cc1cccc(-c2nc3c(c(SCC(N)=O)n2)CCCC3)c1` is higher in inhibition: -29.6% for the first, -10.2% for the second.

First: CCCCCCNC(=O)CCc1nc2cccnc2n1Cc1ccc(OC)cc1
Second: COc1ccc(CN2CCCC(C(=O)c3ccc(Cl)cc3)C2)cc1Cn1cccn1 (stereo not drawn)
The inhibition of the first is higher: -10.4% for the first, -12.4% for the second.

Going from `CC1=C/C(=N\NC(=S)NCCc2ccccc2)CC(C)(C)C1` to `CNC(=O)c1ccc(-c2ccccc2)s1`, the inhibition rises from -43.4% to -12.7%.

Going from `CC(C)(C)C1CCC(=NNC(=S)Nc2cccnc2)CC1` (stereo not drawn) to `CC(C)Oc1cccc(C(=O)C2CCCN(Cc3cnn(C(C)C)c3)C2)c1` (stereo not drawn), the inhibition falls from -17.4% to -18.3%.

Compared with `CC(C)OC(=O)CC(=O)CSc1nc2c(cc1C#N)CCCCC2`, `CC(C)OC(=O)CC(=O)CSc1nc2c(cc1C#N)CCCCCC2` is higher in inhibition: -26.3% for the first, -24.1% for the second.

Compared with `O=C(c1cccs1)N1CCC(C(=O)N2CCN(Cc3ccc4c(c3)OCO4)CC2)CC1`, `CC(C)c1ccc(NC2CCCN(C(=O)c3cccc(N4CCNC4=O)c3)C2)cc1` (stereo not drawn) is higher in inhibition: -24.9% for the first, 30.5% for the second.

Compared with `CCOC(=O)C1=C(SCC)c2cc3c(n2C1=O)CCCC3`, `N#CC1=C(N2CCCCC2)c2cc3c(n2C1=O)CCCC3` is higher in inhibition: -36.8% for the first, 7.7% for the second.

Compared with `c1cn(CCCNc2ncnc3sc4c(c23)CCC4)cn1`, `O=c1/c(=C/c2ccccn2)sc2nc3ccccc3n12` is lower in inhibition: 29.2% for the first, -98.1% for the second.

Going from `CCOc1cccc(-c2cc(C(=O)Nc3ccon3)c3ccccc3n2)c1` to `Cc1ccccc1-n1nc2c(c1NC(=O)c1c(-c3ccccc3Cl)noc1C)CS(=O)(=O)C2`, the inhibition rises from -14% to -10.3%.

Going from `O=C1CC(Cc2ccc(Br)cc2)C(=O)N1c1ccccc1` (stereo not drawn) to `O=c1c2ccccc2cnn1-c1ccc(Cl)nn1`, the inhibition rises from -19.8% to -19%.

Going from `Clc1ccc(N/N=C/c2ccncc2)cc1Cl` to `Clc1cncc(Cl)c1N/N=C/c1ccccc1`, the inhibition rises from -40.8% to -10.5%.

Compared with `Nc1ccc(-c2ccc(C(=O)O)s2)cn1`, `Cc1cc(/C=C2/NC(=O)NC2=O)c(C)n1-c1ccccn1` is lower in inhibition: -26.1% for the first, -34.5% for the second.

In the case of `CN1c2ccc(C=O)c3c(C=O)ccc(c23)N(C)C1(C)C`, the inhibition is reported as 72% (active).
With `CC(Oc1ccc(Cl)cc1Cl)C(=O)NC(=S)N1CCc2ccccc21` (stereo not drawn) the inhibition was 102% (active).
With `O=C(CSc1ccccn1)Nc1nonc1[N+](=O)[O-]` the inhibition was 57.6% (active).
For `COc1ccccc1NC(=O)Nc1cnccn1`, the inhibition was 111% (active).
With `O=C(CSc1ncnc2[nH]ncc12)Nc1nc(-c2ccc(F)c(F)c2)cs1` the inhibition was 46% (active).
In the case of `CCCN(CCC)C(=S)NC(=O)c1ccc(-c2ccccc2)cc1`, the inhibition is reported as 52.6% (active).
With `COc1ccc(/C=N/NC(=O)CCOc2ccccc2C)cc1OC` the inhibition was 62.5% (active).
With `Cc1[nH]n(-c2ccccc2)c(=S)c1C=NCCCN=Cc1c(C)[nH]n(-c2ccccc2)c1=S` the inhibition was 88.7% (active).
In the case of `Cc1cc(-c2ccc(/C=N/n3cnnc3)o2)ccc1Cl`, the inhibition is reported as 67.4% (active).
In the case of `CC1=C/C(=N\NC(=S)Nc2cccnc2)CC(C)(C)C1`, the inhibition is reported as 43.4% (active).
In the case of `CC(C)OC(=O)CSc1nc2c(cc1C#N)CCCCC2`, the inhibition is reported as 111% (active).
In the case of `CCSC1=C(C#N)C(=O)n2c1cc1c2CCCC1`, the inhibition is reported as 67% (active).
With `Clc1cncc(Cl)c1N/N=C/c1ccncc1` the inhibition was 75.3% (active).
In the case of `CC(C)Oc1cccc(C(=O)C2CCCN(Cc3ccc4nonc4c3)C2)c1` (stereo not drawn), the inhibition is reported as 55.2% (active).
With `O=C(O)c1ccc(-c2ccc(-c3ccccc3)cc2)s1` the inhibition was 93.5% (active).
With `Cc1cc(/C=c2/sc3nc4ccccc4n3c2=O)c(C)n1-c1ccccn1` the inhibition was 74.4% (active).
